# DAX1 inh-1: DAX1 (NR0B1) inhibitors, primary screen, cell-based, HEK293, Gal4-DAX1, luciferase luminescence | Nuclear receptor subfamily 0 group B member 1 (Homo sapiens), P51843 | HEK293 Gal4-DAX1 luciferase reporter | inhibition, % at 6.75 µM | actives 0.99% (n = 340,000);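 active = inhibition above the mean over all tested compounds plus 3 SD, cut at about 4.2% in these data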;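 note: 0% = DAX1-transfected cells with DMSO and 100% = empty-vector control cells with DMSO; inhibition shows as a rise in luminescence from relieved DAX1 repression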
# Target sequence (P51843 207-470 limits assumed): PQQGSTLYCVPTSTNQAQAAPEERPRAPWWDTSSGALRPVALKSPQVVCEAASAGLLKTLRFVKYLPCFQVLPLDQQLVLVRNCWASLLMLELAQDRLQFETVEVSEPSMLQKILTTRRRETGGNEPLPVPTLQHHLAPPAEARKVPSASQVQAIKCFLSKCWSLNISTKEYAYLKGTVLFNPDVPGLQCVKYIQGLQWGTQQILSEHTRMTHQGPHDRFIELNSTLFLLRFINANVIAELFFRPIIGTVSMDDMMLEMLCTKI
# DAX1 inh-2: DAX1 (NR0B1) inhibitors on StAR promoter, primary screen, cell-based, luminescence, SF-1 (NR5A1), full-length DAX-1. HEK293T StAR-luciferase reporter, SF-1/DAX-1 repression relief. inhibition, % at 6.8 µM. actives 1.1% (n = 370,000);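 active = inhibition above the mean over all tested compounds plus 3 SD, cut at about 3.6% in these data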;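 note: 0% = DAX-1 cells with DMSO and 100% = cells lacking DAX-1 with DMSO; higher inhibition means more luminescence from relief of DAX-1 repression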
# AHR activator: AHR activators, primary screen, cell-based, luminescence, luciferase reporter, human; Aryl hydrocarbon receptor (Homo sapiens), P35869; AHR-responsive luciferase reporter cells; activation, % at 5 µM; actives 2.5% (n = 320,000); in the data active = activation above about 47%;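 note: 0% = vehicle wells and 100% = reference agonist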
# hgDAF-12 ag: H. glycines DAF-12 receptor agonists, primary screen, cell-based, luminescence, HEK293, GAL4 fusion, UAS-luciferase; Nuclear hormone receptor DAF-12 (Heterodera glycines), GAL4 fusion; HEK293 GAL4-hgDAF12 UAS-luciferase reporter, agonist luminescence; normalized to butyrate control; activation, % at 6.8 µM; actives 1.8% (n = 370,000);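 active = activation above a cutoff set at the mean of all screened compounds plus 3 SD, cut at about 10% in these data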;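 note: 0% = DMSO wells and 100% = sodium butyrate wells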
# hcDAF-12 act: H. contortus DAF-12 nuclear receptor activators, primary screen, cell-based, luminescence, HEK293, lit1-tk-luc reporter; AID 652067, 2013; actives 1.4% (n = 370,000); HEK293 hcDAF-12 lit1-tk-luc reporter; 0% DMSO, 100% Δ7-dafachronic acid; activation, % at 6.8 µM;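 active = activation above the mean of all tested compounds plus 3 SD, cut at about 5.5% in these data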;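 note: 100% = response to 3 µM Δ7-dafachronic acid high control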
# ssDAF12 agonist: S. stercoralis DAF-12 nuclear receptor activators, primary screen, cell-based, luminescence, HEK293, GRIP1 co-expression, lit1-tk-luc; HEK293 ssDAF-12/GRIP1 lit1-tk-luc reporter; % of 3 µM dafachronic acid response; Nuclear hormone receptor DAF-12 (Strongyloides stercoralis); activation, % at 6.8 µM; actives 1% (n = 370,000);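 active = activation above the mean over all tested compounds plus 3 SD, cut at about 0.9% in these data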;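 note: 0% = DMSO-only wells and 100% = 3 µM delta7-dafachronic acid wells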
# Starred values were filed as active, the others as inactive; . = no result shown. Compounds with a hit are over-represented: about 5.7% of the library has one in this group of screens.
SMILES,DAX1 inh-1,DAX1 inh-2,AHR activator,hgDAF-12 ag,hcDAF-12 act,ssDAF12 agonist
C(=N\n1cnnc1)/c1ccc2c(c1)OCO2,-0.7,-0.6,6.2,0.7,-1.1,-0.5
COc1cc(C(=O)Nc2ccc(C(F)(F)F)cc2)ccc1OCC(=O)N1CCOCC1,2.1,0.3,.,0.5,-1.2,-0.7
Cc1onc(-c2ccccc2)c1C(=O)N/N=C/c1cn(C)c2ccccc12,-0.3,-0.2,39.5,-0.6,2.9,0.2
Cn1c(-c2ccccc2)cc(=NNS(C)(=O)=O)c2cc(S(=O)(=O)O)ccc21,1.4,0.4,.,-1.7,-0.5,-1.3
COc1ccc(NC(=O)NC2CCCCCCC2)cc1OC,0.3,4.4*,15.7,0.5,1.2,-0.7
COc1ccc(NC(=O)/C=C/C(=O)O)c(OC)c1,0.3,-0.4,2.3,-2.4,-1.1,-1.1
CCCC(=O)Nc1ccccc1-c1nnc(SCC)[nH]c1=O,1.3,-0.1,1.0,-0.7,0.4,-1.7
Cc1cc(NCc2ccccn2)n2ncc(-c3ccc(Cl)cc3)c2n1,.,1.0,76.4*,8.5,2.9,-0.7
CC(NC(=O)/C(C#N)=C/c1ccc(N2CCOCC2)cc1)c1ccccc1 (stereo not drawn),-0.8,-0.9,47.3*,-0.1,-3.7,-1.6
Cc1ccc(-c2cnc(SCCNC(=O)c3ccco3)[nH]2)cc1,-0.1,0.6,61.0*,-1.9,-1.4,-1.3
Cc1ccc(OCC(=O)NC(=S)Nc2ccc(S(=O)(=O)Nc3cc(C)on3)cc2)c(Br)c1,0.1,-0.6,2.6,-0.2,-0.9,-1.4
CCC1(C)Cc2c(sc3nc(NN)n(C)c(=O)c23)CO1 (stereo not drawn),0.0,-0.1,62.4*,-0.5,0.6,-1.2
CC(=O)Nc1ccc(S(=O)(=O)N2CCN(c3ccc(C(C)=O)cc3)CC2)cc1,.,-3.3,.,-3.0,-1.8,-1.6
COC(=O)c1ccc2nc(NC(=O)CSCC(=O)OCC(=O)c3ccccc3)sc2c1,3.3,1.7,2.6,12.5*,3.6,0.2
CN(C)c1cccc2c1c(NC(=O)Nc1ccc(F)cc1F)nn2C,0.2,0.1,34.8,1.2,-1.6,-1.4
CCSCc1nnc(SCC(=O)Nc2nc(C)cs2)n1C,.,-0.3,4.3,3.5,-1.7,0.0
CC(=O)c1ccc(OCCn2c(SCC(=O)O)nc3ccccc32)cc1,2.1,0.3,.,8.9,6.4*,0.5
O=c1c(-c2nc3ccccc3s2)cccn1Cc1ccccc1,2.2,1.4,3.2,11.9*,0.9,-0.3
COc1ccc(C=C(C(C)=O)C(=O)c2ccccc2)cc1,.,-1.6,.,3.7,-1.1,-1.2
CCOc1ccccc1C(=O)Nc1ccc2c(c1)C(=O)NC2=O,1.9,0.6,47.3*,-1.9,-0.5,-0.1
O=C(NC(=S)NCc1cccnc1)c1cccc2ccccc12,6.1*,-0.3,14.3,1.6,4.0,0.0
COc1ccc(/C=N/N=C2/SCC(=O)N2Cc2ccccc2)cc1,5.8*,1.1,33.1,12.8*,2.4,-0.1
COc1ccc([N+](=O)[O-])cc1NC(=O)C(C)OC(=O)c1cccnc1 (stereo not drawn),-0.4,-0.2,6.7,2.0,3.9,-1.6
CCOc1ccc2nc(N3CCC(C(=O)NCCCN4CCOCC4)CC3)sc2c1,1.8,0.3,2.8,11.8*,1.5,-0.8
Cc1ccccc1OCc1nc2ccccc2n1C,1.8,1.5,6.4,11.0*,3.7,-0.4
SMILES,DAX1 inh-1,DAX1 inh-2,AHR activator,hgDAF-12 ag,hcDAF-12 act,ssDAF12 agonist
O=C(C=Cc1cccs1)c1cccs1,0.3,-0.5,.,4.6,-0.7,-0.4
N=c1n(CCN2CCCCC2)c2ccccc2n1CC(=O)c1ccc(Cl)c(Cl)c1,.,0.1,110.6*,0.4,3.8,-0.6
CCc1cc(SC#N)ccc1N,1.9,-2.3,0.9,-2.8,0.7,-2.0
CCC(=O)c1ccc(OCc2ccc(C#N)cc2)cc1,1.9,2.1,0.9,12.4*,0.1,0.1
CC(=O)Nc1cccc(NC(=O)CSc2ncc(C(=O)Nc3ccccc3)c(=O)n2C)c1,-1.6,1.3,16.2,4.4,2.5,0.6
CCOCC(=O)Nc1cc(C(=O)Nc2ccc(F)cc2)ccc1Cl,.,.,63.4*,.,.,.
C=CCc1cc(Cl)ccc1OCCNCCCOC,7.1*,-0.6,-2.7,-0.7,-1.8,-1.6
C1CCc2nc3c(nc2C1)CCCC3,5.0*,0.6,1.1,0.9,-0.8,-1.0
Nn1c(SCC(=O)Nc2nccs2)nnc1-c1cc(-c2ccccc2)n[nH]1,.,1.2,.,11.2*,2.5,-0.6
Cc1cccc(OCC(=O)Nc2cc(C)c(C)cc2O)c1,-0.9,0.9,11.1,3.3,2.9,-0.4
C/C(=N\NC(=O)c1ccc(C)cc1)c1c(C)[nH]n(-c2ccccc2)c1=O,0.9,0.2,.,5.5,0.6,-0.4
Cc1ccc(N(CC(=O)Nc2ccc(-c3nc4ccc(C)cc4s3)cc2)S(C)(=O)=O)cc1,0.7,4.4*,11.4,11.8*,4.0,0.9*
Cc1ccc(NC2Sc3ccccc3NC2=O)cc1 (stereo not drawn),1.3,3.5,8.8,14.6*,5.0,1.0*
COc1cc(CNc2ncnc3c2[nH]c2ccc(C)cc23)cc(OC)c1,-3.2,-1.2,26.8,-5.1,-2.5,-2.3
COc1ccc(C(=O)NN=C(Cc2ccccc2)Cc2ccccc2)cc1OC,-0.3,-0.7,27.1,1.4,-2.1,0.3
Cc1nc(NC(=O)c2cnccn2)ccc1Br,4.2*,0.5,.,10.6*,2.7,0.2
CCOC(=O)N1CCC(N2C(=O)c3ccccc3C2Nc2ccc3c(C)cc(=O)oc3c2)CC1 (stereo not drawn),5.4*,0.6,-0.3,-1.7,4.2,-1.5
COc1ccc2c(c1)C1=NN(/C(C)=C/C(C)=O)C(c3cccc(F)c3)C1CC2 (stereo not drawn),0.7,-0.6,97.1*,2.6,3.3,0.6
COc1cccc(N2CCN(C(=O)CN3C(=O)NC(C)(c4ccc5ccccc5c4)C3=O)CC2)c1 (stereo not drawn),-1.6,-6.5,4.0,-4.0,-3.8,-1.7
COc1ccccc1CNC(=O)CCNC(=O)C1CCN(S(=O)(=O)c2ccccc2)CC1,0.1,0.0,2.0,2.0,-1.4,0.0
CCCCOCCCNC(=O)C[C@H]1C[C@@]2(C(=O)OC)C(=C[C@H](C(C)C)O[C@@H]2C2CC2)N(Cc2ccc(Cl)cc2Cl)C1=O,.,-1.1,.,-2.4,-2.2,-0.4

# Screens from PubChem BioAssay.
